Laboratory results from the supplement of paper PMC6607015.
Where a name gives a salt, the structure may show the parent alone.

How the values were obtained:
Settings in all cases: compound concentration in added solution (µM; 5 µl added to 20 µl cells): 10; 18 h
A431 [1] = experiment: LBPA endosome anti-LBPA integrated intensity (sum per cell), Z-score; higher = more LBPA staining
Outline: (§1)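 Each value is a Z-score normalised in AcuityXpress from per-cell integrated LBPA or filipin intensity, taken over the whole cell or within LBPA endosomes. Duplicate 384-well imaging plates held 5 µl of 10 µM compound solution, onto which 3,500 HeLa MZ or A431 cells in 20 µl were seeded per well. After 18 h the cells were fixed in 4% PFA, stained with 6C4 anti-LBPA antibody, filipin, propidium iodide and CellTracker green, imaged four times per well at 20× and segmented in MetaXpress.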

HeLa MZ [2] = experiment: as above
Outline: as §1

A431 [3] = experiment: whole-cell filipin (free cholesterol) integrated intensity, Z-score; higher = more cholesterol staining
Outline: as §1

HeLa MZ [4] = experiment: as above
Outline: as §1

A431 [5] = experiment: filipin (cholesterol) integrated intensity within LBPA endosomes, Z-score; higher = more cholesterol in LBPA endosomes
Outline: as §1

HeLa MZ [6] = experiment: as above
Outline: as §1

Compound	LBPA endosome anti-LBPA integrated intensity (z-score) (A431 [1])	LBPA endosome anti-LBPA integrated intensity (z-score) (HeLa MZ [2])	whole-cell filipin (z-score) (A431 [3])	whole-cell filipin (z-score) (HeLa MZ [4])	filipin (z-score) (A431 [5])	filipin (z-score) (HeLa MZ [6])
CN(C)CC/C=C1/c2ccccc2Sc2ccc(Cl)cc21 [Chlorprothixene hydrochloride]	4.13	2.63	1.46	0.54	2.61	2.32
Clc1ccccc1CN1CCc2sccc2C1 [Ticlopidine hydrochloride]	-0.571	-1.16	-0.834	-0.662	-0.515	-0.675
CC1(C)[C@H](C(=O)O)N2C(=O)C[C@H]2S1(=O)=O [Sulbactam]	-0.453	-1.27	-0.128	-0.121	-0.375	-0.509
NCCC[C@H](N)CC(=O)N[C@H]1CNC(=O)[C@H]([C@H]2C[C@H](O)NC(N)=N2)NC(=O)/C(=C/NC(N)=O)NC(=O)[C@H](CO)NC(=O)[C@H](CO)NC1=O [Viomycin sulfate]	-0.57	-1.06	-0.305	-0.46	-0.563	-0.474
CC/C(=C(/CC)c1ccc(O)cc1)c1ccc(O)cc1 [Diethylstilbestrol]	-0.432	-0.702	-0.0535	-0.813	-0.37	-0.493
CCCCCCC[N+](CC)(CC)CCCCc1ccc(Cl)cc1 [Clofilium tosylate]	-0.496	-0.791	-0.98	-1.56	-0.614	-0.77
CO/N=C(\C(=O)N[C@@H]1C(=O)N2C(C(=O)O)=C(COC(N)=O)CS[C@H]12)c1ccco1 [Cefuroxime sodium salt]	-0.467	-0.812	-0.402	0.0343	-0.419	-0.472
CCCCC1(COC(=O)CCC(=O)O)C(=O)N(c2ccccc2)N(c2ccccc2)C1=O [Suxibuzone]	-0.274	0.271	-0.0127	0.34	-0.358	-0.384
CN(C)CCCOc1nn(Cc2ccccc2)c2ccccc12 [Benzydamine hydrochloride]	1.07	2.25	1.71	-0.196	1.63	0.942
CN(c1nccc(=O)[nH]1)C1CCN(c2nc3ccccc3n2Cc2ccc(F)cc2)CC1 [Mizolastine]	-0.6	0.425	-0.708	0.222	-0.551	0.0832
CCC[C@@H]1C[C@@H](C(=O)N[C@@H]([C@H]2O[C@H](SC)[C@H](O)[C@@H](O)[C@H]2O)[C@@H](C)O)N(C)C1 [Lincomycin hydrochloride]	-0.565	-0.696	-0.903	-1.08	-0.504	-0.682
COc1c(N2CCNC(C)C2)c(F)cc2c(=O)c(C(=O)O)cn(C3CC3)c12 (centres undefined) [Gatifloxacin]	-0.517	0.0619	-0.124	0.333	-0.446	0.0101
CC(=O)Nc1nnc(S(N)(=O)=O)s1 [Acetazolamide]	-0.546	-1.16	-0.799	-0.564	-0.395	-0.429
CNC[C@H](O)[C@@H](O)[C@H](O)[C@H](O)CO [Meglumine]	-0.671	-1.5	-0.386	-0.451	-0.555	-0.582
Clc1ccc2nsnc2c1NC1=NCCN1 [Tizanidine HCl]	-0.331	0.552	-0.333	-0.51	-0.548	-0.219
CC(C)CC(=O)N[C@H](C(=O)N[C@H](C(=O)N[C@@H](CC(C)C)[C@@H](O)CC(=O)N[C@@H](C)C(=O)N[C@@H](CC(C)C)[C@@H](O)CC(=O)O)C(C)C)C(C)C [Pepstatin A]	-0.604	-1.38	-0.841	-0.484	-0.569	-0.589
C[C@H](CS)C(=O)N1CCC[C@H]1C(=O)O [Captopril]	-0.394	-0.389	-0.482	0.478	-0.442	-0.261
Cc1c(Cl)cccc1Nc1ccccc1C(=O)O [Tolfenamic acid]	-0.417	-0.76	-0.809	-0.604	-0.464	-0.636
Cc1ccc(C)c(OCCCC(C)(C)C(=O)O)c1 [Gemfibrozil]	-0.639	-0.782	-0.695	-0.706	-0.635	-0.699
COc1ccc2c(c1)c(CC(=O)OCC(=O)O)c(C)n2C(=O)c1ccc(Cl)cc1 [Acemetacin]	-0.545	-0.702	-1.02	-0.542	-0.556	-0.644
O=C(O)CCC(=O)c1ccc(-c2ccccc2)cc1 [Fenbufen]	-0.493	0.243	-0.496	-0.311	-0.512	-0.583
COc1ccccc1N1CCN(CCCCNC(=O)c2ccc3ccccc3c2)CC1	2.82	1.25	2.45	2.22	2.37	3.33
CC1=C(/C=C/C(C)=C/C=C/C(C)=C/C(=O)O)C(C)(C)CCC1 [Retinoic acid]	-0.177	-0.508	-0.103	-0.698	-0.286	-0.43
CCN(CC)CCc1nc(-c2ccccc2)no1 [Oxalamine citrate salt]	-0.387	0.162	-0.277	-0.546	-0.442	-0.374
CCN(CCO)CCCC(C)Nc1ccnc2cc(Cl)ccc12 (centres undefined) [Hydroxychloroquine sulfate]	0.14	1.98	-0.556	0.249	-0.241	0.821

Compound	LBPA endosome anti-LBPA integrated intensity (z-score) (A431 [1])	LBPA endosome anti-LBPA integrated intensity (z-score) (HeLa MZ [2])	whole-cell filipin (z-score) (A431 [3])	whole-cell filipin (z-score) (HeLa MZ [4])	filipin (z-score) (A431 [5])	filipin (z-score) (HeLa MZ [6])
CN(C)c1ccc(O)c2c1C[C@H]1C[C@H]3[C@H](N(C)C)C(O)=C(C(N)=O)C(=O)[C@@]3(O)C(O)=C1C2=O [Minocycline hydrochloride]	-0.618	-1.91	-1.01	-1.52	-0.639	-0.888
CN(C)c1nc(N(C)C)nc(N(C)C)n1 [Altretamine]	-0.54	-1.33	-0.283	-0.6	-0.517	-0.671
CN(Cc1ccc(C(C)(C)C)cc1)Cc1cccc2ccccc12 [Butenafine Hydrochloride]	-0.698	-1.43	-0.644	-0.481	-0.512	-0.793
CCC1=C(C)CN(C(=O)NCCc2ccc(S(=O)(=O)NC(=O)N[C@H]3CC[C@H](C)CC3)cc2)C1=O [Glimepiride]	-0.623	-0.491	-0.412	-0.0517	-0.467	-0.486
CCN1CCC[C@H]1CNC(=O)c1c(OC)ccc(Br)c1OC [Remoxipride Hydrochloride]	-0.395	0.278	-0.41	-0.384	-0.372	-0.266
CN(C)C/C=C(/c1ccc(Br)cc1)c1cccnc1 [Zimelidine dihydrochloride monohydrate]	-0.281	0.0916	-0.265	-0.387	0.179	0.387
Cc1scc2c1N(C(=O)CN1CCN(C)CC1)c1ccccc1NC2=O [Telenzepine dihydrochloride]	-0.645	0.0897	-0.931	-0.897	-0.595	-0.401
Nc1nc(N)c2nc(-c3ccccc3)c(N)nc2n1 [Triamterene]	0.172	-1.01	-0.647	-1.14	-0.443	-0.487
CN(C)CCCN1c2ccccc2Sc2ccccc21 [Promazine hydrochloride]	2.06	2.59	1.2	-0.208	1.35	1.31
CCCCC[C@H](O)/C=C/[C@H]1[C@H](O)CC(=O)[C@@H]1CCCCCCC(=O)O [Alprostadil]	-0.322	-0.486	0.113	-0.324	-0.323	-0.34
COc1cc2nc(N3CCN(C(=O)C4CCCO4)CC3)nc(N)c2cc1OC (centres undefined) [Terazosin hydrochloride]	-0.178	0.906	-0.323	-0.357	-0.379	0.00198
COCC(=O)Nc1c(I)c(C(=O)NCC(O)CO)c(I)c(C(=O)N(C)CC(O)CO)c1I (centres undefined) [Iopromide]	-0.665	-1.68	-0.559	-0.164	-0.527	-0.574
C[C@]12C[C@H](O)[C@H]3[C@@H](CCC4=CC(=O)CC[C@@]43C)[C@@H]1CC[C@@H]2C(=O)CO [Corticosterone]	-0.334	0.522	-0.492	-0.633	-0.326	-0.407
CC(=O)N(CC(O)CN(C(C)=O)c1c(I)c(C(=O)NCC(O)CO)c(I)c(C(=O)NCC(O)CO)c1I)c1c(I)c(C(=O)NCC(O)CO)c(I)c(C(=O)NCC(O)CO)c1I (centres undefined) [Iodixanol]	-0.538	-0.533	-0.268	-0.245	-0.464	-0.482
Cc1c(O)c(=O)n(-c2ccccc2)n1C [Antipyrine, 4-hydroxy]	-0.407	-0.193	-0.48	0.114	-0.485	-0.43
Cc1c(N(C)C)c(=O)n(-c2ccccc2)n1C [Amidopyrine]	-0.435	-0.447	-0.729	0.0263	-0.495	-0.518
CCOC(=O)C1=C[C@]2(CC)CCCN3CCc4c(n1c1ccccc41)[C@@H]32 [Vinpocetine]	-0.0891	0.52	-0.413	-0.464	-0.326	-0.0256
O=C(O)Cc1ccc(-c2ccccc2)cc1 [Felbinac]	-0.537	-0.83	-0.402	-0.285	-0.525	-0.491
CCCc1cc(C(N)=S)ccn1 [Prothionamide]	-0.257	0.224	0.0431	-0.0396	-0.301	-0.377
CN(CCCCCCCCCCN(C)C(=O)Oc1cccc([N+](C)(C)C)c1)C(=O)Oc1cccc([N+](C)(C)C)c1 [Demecarium bromide]	-0.223	-0.152	-0.139	-0.617	-0.179	-0.595
CC(N)CCCC(C)(C)O (centres undefined) [Heptaminol hydrochloride]	-0.451	-1.1	-0.647	-0.285	-0.442	-0.477
CCOC(=O)OC(C)OC(=O)[C@@H]1N2C(=O)[C@@H](NC(=O)[C@H](N)c3ccccc3)[C@H]2SC1(C)C (some centres undefined) [Bacampicillin hydrochloride]	-0.503	-1.29	-0.749	-0.787	-0.467	-0.528
Nc1ccc(S(N)(=O)=O)cc1 [Sulfanilamide]	-0.59	-0.84	-0.27	0.397	-0.496	-0.373
CC(C(=O)O)c1ccc2c(c1)Cc1cccnc1O2 (centres undefined) [Pranoprofen]	-0.52	-0.228	-0.251	-0.607	-0.527	-0.553
